# KCNH2 3.1 block = qHTS for Inhibitors of KCHN2 3.1: Mutant qHTS; Potassium voltage-gated channel subfamily H member 2, brain isoform KCNH2 3.1 (human); U2OS KCNH2 3.1, thallium flux FluxOr; active compounds read low; activity change, % (tested at about 1.8 µM); actives 0.95% (n = 340,000);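 active = maximum activity change below -70%; inconclusive = maximum activity change from -70% to -50%; inactive = maximum activity change above -50%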;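 also: thallium influx rate constant from kinetic fluorescence after stimulation buffer; % is scaled to controls: 0 for no effect and ±100 for the full control effect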
#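 Thallium flux via FluxOr fluorescence (Red40 quencher, 45 min loading) in U2OS cells virally expressing the KCNH2 3.1 isoform (1.77 x 10^8 /mL virus, overnight at 37 C). Rate constants from 2-min kinetic reads post-stimulation, normalised to positive and negative controls.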
# MBNL1 CUG block = qHTS Assay for Inhibitors of MBNL1-poly(CUG) RNA binding | Muscleblind-like protein 1 (Homo sapiens), Q9NR56 | TR-FRET MBNL1-His/biotin-(CUG)12 binding, 665/545 ratio | Potency, µM (doses to about 57.5 µM), inactives show at the highest dose activity change, negative = inhibition, most hits filed as inhibitors | actives 0.036% (n = 280,000); active = well fitted inhibition curve with a large enough effect in the signal ratio, with a control signal flat, not every such curve was filed as active; inconclusive = small, poorly fitted or top-dose-only effect, or effect the other way, or a change in a side signal; inactive = no such curve, though single readings can be large or run the other way; the % refers to the signal ratio; also: potency is read from the fitted curve at half-maximal effect; % is scaled to controls: 0 for no effect and ±100 for the full control effect
# Target sequence (Q9NR56 whole entry, looked up): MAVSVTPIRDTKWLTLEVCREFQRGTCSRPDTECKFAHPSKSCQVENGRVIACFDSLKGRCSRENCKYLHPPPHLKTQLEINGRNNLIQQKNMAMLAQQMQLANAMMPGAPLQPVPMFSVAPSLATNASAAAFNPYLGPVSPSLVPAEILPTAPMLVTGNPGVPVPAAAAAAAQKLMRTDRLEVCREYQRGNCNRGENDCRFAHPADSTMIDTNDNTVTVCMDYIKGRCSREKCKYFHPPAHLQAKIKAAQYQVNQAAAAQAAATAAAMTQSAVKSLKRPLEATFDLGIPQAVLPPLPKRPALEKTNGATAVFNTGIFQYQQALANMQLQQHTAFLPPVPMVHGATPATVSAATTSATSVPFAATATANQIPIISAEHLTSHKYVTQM
#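 TR-FRET readout: Ex 340 nm, 665/545 nm emission ratio, normalized to buffer-only (basal) and MBNL1-(CUG)12 controls. Complex of MBNL1-His with Biotin-(CUG)12, compounds 92 nM–58 uM, incubated 60 min at room temperature.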
# VDR inhibitor = Inhibitors of the vitamin D receptor (VDR): qHTS. Vitamin D3 receptor (Homo sapiens), P11473. VDR-SRC2-3 peptide fluorescence polarization, 2 h. Potency, µM, for inactives: max response, negative = inhibition, hits mostly inhibitors. actives 0.93% (n = 400,000). AID 504847, 2011; also: potency is read from the fitted curve at half-maximal effect; % is scaled to controls: 0 for no effect and ±100 for the full control effect
#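 After 23 nl compound addition and a short centrifugation, plates sat for 2 hours at ambient temperature; polarization of fluorescence then indicated loss of VDR binding to peptide SRC2-3.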
# CBFb-RUNX1 inh = qHTS Assay for Compounds Blocking the Interaction Between CBF-beta and RUNX1 for the Treatment of Acute Myeloid Leukemia; Runt-related transcription factor 1 (Homo sapiens) + Core-binding factor subunit beta …; AlphaScreen CBFb-His/RUNX1-biotin binding, biochemical; Potency, µM (doses to about 59.8 µM), inactives show at the highest dose activity, negative = inhibition, usual class: inhibitors; 230,000 tested, under 10 active; AID 1477, 2009; also: % of control where 0% means no effect
#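 Read-out: AlphaScreen. Format: His-CBF-beta with biotinylated RUNX1 (30 nM each) preincubated 20 min, compound 15 min, Ni-chelate plus streptavidin beads 90 min; room temperature throughout.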
# PLK1 PBD inh = qHTS for Inhibitors of PLK1-PDB (polo-like kinase 1 - polo-box domain): Primary Screen; Plk1 PBD binding of FITC phosphopeptide, fluorescence polarization; Serine/threonine-protein kinase PLK1 (Homo sapiens), P53350; actives 2.8% (n = 360,000); Potency, µM, inactives show max response, negative = inhibition, most hits filed as inhibitors; also: potency is read from the fitted curve at half-maximal effect; series mostly up to about 57 µM; % is scaled to controls: 0 for no effect and ±100 for the full control effect; nearly all actives have a fitted effect of over 65% in size
# KCNH2 WT inh = qHTS for Inhibitors of KCHN2 3.1: Wildtype qHTS. U2OS, BacMam KCNH2, thallium flux FluxOr; active compounds read low. actives 0.37% (n = 340,000). activity change, % at 1.84 µM. Voltage-gated inwardly rectifying potassium channel KCNH2 (Homo sapiens), Q12809;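 active = maximum activity change below -70%; inconclusive = maximum activity change between -70% and -50%; inactive = maximum activity change above -50%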; also: % is scaled to controls: 0 for no effect and ±100 for the full control effect
#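 U2OS cells transduced with wild-type KCNH2 virus are loaded with FluxOr dye for 45 min, and thallium flux is measured in kinetic reads before and after stimulation buffer. Rate constants are normalized to DMSO controls.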
# The depositor's hits bear a star; ? = inconclusive; nt = not tested or not shown. A selection: hits, their analogues and other compounds. The true share with any hit is near 3.8%. Unless noted, calls follow the shape of the dose curve; as a rule, active = well fitted curve in the direction sought with a large enough effect; inconclusive = small, poorly fitted or top-dose-only effect, or another doubt; inactive = no such curve, though single readings can be large; an effect the other way counts as inactive or inconclusive.
SMILES,KCNH2 3.1 block,MBNL1 CUG block,VDR inhibitor,CBFb-RUNX1 inh,PLK1 PBD inh,KCNH2 WT inh
CCCCn1c(C2CC(=O)N(c3ccc(OCC)cc3)C2)nc2ccccc21 (centres undefined),nt,nt,12%,nt,nt,nt
CC1Sc2ccc(S(=O)(=O)CCC(=O)Nc3ccccc3Cl)cc2NC1=O (centres undefined),1,1%,-19%,nt,27µM*,4
COC(=O)COc1ccc2c(-c3ccc(OC)cc3)cc(=O)oc2c1,-79*,15%,-5%,-7%,-1%,?
O=C(Nc1ccccc1N1CCCCC1)c1ccc([N+](=O)[O-])o1,-5,nt,-1%,nt,-3%,-3
Cc1oc2ncn(CC(C)C)c(=O)c2c1C(=O)NCCCN1CCCCC1,nt,nt,3%,nt,nt,nt
Cc1ccc(-c2cc3ncc4c(n3n2)-c2cc(Cl)ccc2OC4)cc1,nt,nt,-9%,nt,nt,nt
COc1ccc(NC(=O)c2cccc(N3C(=O)C4C5C=CC(C5)C4C3=O)c2)c(OC)c1 (centres undefined),8,-6%,-4%,nt,-5%,20
CCN(c1ccccc1)c1ncnc2c1cnn2-c1ccc(OC)cc1,nt,nt,8%,nt,nt,nt
Cc1nc2cccc(C(=O)Oc3ccc([N+](=O)[O-])cc3)c2o1,-8,4%,1%,7%,-12%,7
Cc1cccc(-n2ccnc2SCC(=O)Nc2cc(C)on2)c1,4,4%,-1%,4%,27µM*,0
CC(C)(C)N(NS(=O)(=O)c1ccc(F)cc1)c1ccccc1,8,0%,45µM*,nt,?,12
O=C(COc1cccc2ccccc12)Nc1ccc(Cl)cc1C(=O)O,-5,-4%,?,nt,27µM*,-20
Cc1ccc(C)n1-c1ccc(C(=O)NC2CCN(Cc3ccccc3)CC2)cc1,-3,-7%,-16%,-1%,-12%,-2
O=C(O)c1ccc(N2C(=O)/C(=C/C=C/c3ccccc3)SC2=S)cc1,2,3%,-10%,0%,27µM*,7
COc1cccc(NC(=O)Cn2c(=O)n(CCc3cccc(C)c3)c(=O)c3ccccc32)c1,nt,nt,-27%,nt,nt,nt
COc1cccc(C(=O)NCCSCc2c(F)cccc2Cl)c1,-1,-5%,?,nt,21µM*,4
CC(C)(C)OC(=O)NC(Cc1ccccc1)C(=O)NC1COC2CC(n3cc(F)c(=O)[nH]c3=O)OC12 (centres undefined),nt,nt,6%,2%,nt,nt
Cc1cc(C)c(Cn2c(C)c(CNCc3ccccc3C)c(C(=O)O)c2C)c(C)c1,nt,nt,18%,nt,nt,nt
COc1ccc(NC(=S)c2ccc3ccccc3n2)cc1,-12,?,?,nt,6.7µM*,28
COc1ccc(-n2nnc(-c3nsc(NC(=O)c4cccc(C)c4)n3)c2C)cc1OC,nt,nt,-1%,nt,nt,nt
COC(=O)CN1C(c2cccc(Cl)c2)=Nc2ccc(Cl)cc2C1c1ccccc1 (centres undefined),-19,12%,-7%,2%,-2%,2
c1ccc(COc2ccc(OCCCN3CCCC3)cc2)cc1,-50,1%,-20%,-2%,-6%,29
COC(=O)N1C(C)=Cc2ccccc2C1CC(C)=O (centres undefined),nt,nt,6%,-3%,nt,nt
COC(=O)c1ccc(Oc2cc(C)nc(NCc3ccccc3)n2)cc1,-32,-3%,-16%,3%,0%,-14
Fc1ccc(-c2csc(=S)[nH]2)cc1,9,0%,79µM*,2%,24µM*,-10
SMILES,KCNH2 3.1 block,MBNL1 CUG block,VDR inhibitor,CBFb-RUNX1 inh,PLK1 PBD inh,KCNH2 WT inh
O=[N+]([O-])c1ccc(O)c(/C=N/Nc2ccccc2Cl)c1,0,0%,11%,-1%,27µM*,0
CC(C)CCN1C(=O)c2cccc3c(N)ccc(c23)C1=O,-38,nt,-6%,nt,5.3µM*,-6
O=C(CCCOc1ccc(Cl)cc1Cl)n1nnc2ccccc21,-6,-8%,71µM*,0%,8.4µM*,-5
O=C(CSc1ncc2c(n1)-c1ccccc1N(Cc1ccc(Cl)cc1)S2(=O)=O)c1ccc(Cl)cc1,nt,nt,2%,nt,nt,nt
Cc1cccc(/C=N/NC(=O)c2cc3c(s2)-c2ccccc2CC3)c1,-12,-9%,-9%,-9%,21µM*,4
Clc1ccc(N2O[C@H]3C=C[C@@H]2C3)nc1,nt,nt,nt,nt,30µM*,nt
COC(=O)c1ccccc1NC(=O)c1ncoc1-c1ccco1,nt,nt,4%,nt,nt,nt
N=c1sccn1CC(=O)N1N=C(c2ccc(Cl)cc2)CC1c1ccco1 (centres undefined),-86*,-14%,-27%,13%,-13%,14
CCCCN1C(=O)/C(=C(/C#N)C(=O)N2CCCC2)c2ccccc21,-3,-11%,45µM*,3%,-18%,-10
CCOc1cc2[nH]c(=O)n(CCCCC(=O)N3CCN(c4ccc(OC)cc4)CC3)c(=O)c2cc1OCC,nt,nt,17%,nt,nt,nt
FC(F)(F)c1nnc2n1N=C(c1ccccc1)CS2,-1,-2%,-21%,nt,4%,-10
COc1ccccc1NC(=O)c1sc2nc(-c3cc4cc(Cl)ccc4oc3=O)[nH]c(=O)c2c1C,nt,nt,-9%,nt,nt,nt
OCC1(CCOc2ccccc2)CCN(Cc2ccncc2)CC1,-1,8%,-4%,nt,-2%,30
Cc1cccc(N2C(=O)CC(SC(=Nc3ccccc3)Nc3ccccc3)C2=O)c1 (centres undefined),-3,?,8%,1%,0%,-6
CN(C)C(=S)Nc1nc2ccccc2s1,1,1%,?,-2%,11µM*,-9
CNc1nc(Cl)c(SC)c(NCc2cccc(OC)c2)n1,-27,0%,?,nt,11µM*,6
Cc1ccc(NC(=O)/C(=C\c2ccc([N+](=O)[O-])cc2)NC(=O)c2ccccc2)cc1,-19,0%,-3%,1%,-2%,7
CCC1(c2ccc(Cl)cc2)NC(=S)N(c2ccc(C)cc2)N1 (centres undefined),-11,26%,79µM*,1%,-11%,-18
CCOC(=O)[C@]12Cc3c(cc(OC)c(OC)c3OC)[C@H]1N(CCC(=O)OC)C(=O)c1cc(OC)ccc12,nt,nt,nt,nt,12µM*,nt
Cc1cccc(N/C=C(\[N+](=O)[O-])S(=O)(=O)c2ccccc2)c1,5,nt,-26%,10%,27µM*,-12
